Compounds with a hit are over-represented: about 1.8% of the library has one in this group of screens.
RAD52 anneal inh = RAD52 DNA annealing inhibitors, primary screen, biochemical, FRET, single point, set 2; hit rate 0.46% among 360,000; recombinant RAD52 DNA annealing, FRET fluorescence; DNA repair protein RAD52 homolog (Homo sapiens), P43351; inhibition, % at 18.7 µM;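 active = every replicate showing at least 50% inhibition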
INS-1E GSIS act = GLuc luminescence reporter in INS-1E cells, primary screen for activators of glucose-dependent secretion of insulin; INS-1E GLuc reporter insulin secretion, 2-3 h; activation, % at 16.6 µM; hit rate 0.61% among 370,000;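 active = lowest replicate activation of at least 40%, so every replicate reaches that level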;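 note: 0% = median of neutral control wells and 100% = median of IBMX positive control wells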
F508del corr = F508del CFTR correction, initial screen, CFBE line, single point; CFBE cells, YFP halide quenching; stimulated with forskolin plus potentiator P3; % fluorescence drop versus neutral controls; activity (quench increase), % at 7.58 µM; hit rate 0.36% among 350,000;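 active = mean added fluorescence quench of at least 8% versus neutral control, with both replicates also reaching 8%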;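 note: cells transiently co-express mutant CFTR-F508del with the halide-sensitive YFP; corrector assay measuring rescue of mutant channel to the surface after 24 h compound exposure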
LGR2 antag = inhibitors of bursicon-induced LGR2 CRE-luciferase signal, primary screen, cell-based, HEK293, CRE-luciferase reporter, bursicon stimulation; bursicon-stimulated, 4 h; inhibition, % at 9.99 µM; hit rate 0.35% among 380,000; AID 720647, 2013;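 active = drop in luminescence signal, shown as inhibition above about 50% in the replicate tests, limit read from the data, passing the limit was not always enough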;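 note: agonist challenge used bursicon conditioned medium at about half maximal strength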
EWS-Fli block = EWS/Fli-driven NR0B1 reporter inhibitors, primary screen, A673 cells, NR0B1 luciferase, luminescence, MLPCN library; viability-normalised; inhibition, % at 12.6 µM; hit rate 0.67% among 350,000; AID 651661, 2012;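 active = mean inhibition of at least 50% after viability correction, with every replicate also passing that limit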;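 note: firefly luciferase signal divided by Alamar Blue viability fluorescence both relative to DMSO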
RAD54 inh = inhibitors of human RAD54 branch migration, primary screen, biochemical, fluorescence, single point; DNA repair and recombination protein RAD54-like (Homo sapiens), Q92698; RAD54 Holliday junction branch migration, FAM/BHQ fluorescence; inhibition, % at 10.4 µM; hit rate 0.14% among 360,000; AID 602329, 2012;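 active = mean normalized replicate activity at least 40 and at least half of replicates scoring 40 or more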;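 note: 0% = median of neutral control wells and 100% = median of positive control wells; inhibitors cause a drop in the FAM fluorescence signal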
Target sequence (Q92698 whole entry, looked up): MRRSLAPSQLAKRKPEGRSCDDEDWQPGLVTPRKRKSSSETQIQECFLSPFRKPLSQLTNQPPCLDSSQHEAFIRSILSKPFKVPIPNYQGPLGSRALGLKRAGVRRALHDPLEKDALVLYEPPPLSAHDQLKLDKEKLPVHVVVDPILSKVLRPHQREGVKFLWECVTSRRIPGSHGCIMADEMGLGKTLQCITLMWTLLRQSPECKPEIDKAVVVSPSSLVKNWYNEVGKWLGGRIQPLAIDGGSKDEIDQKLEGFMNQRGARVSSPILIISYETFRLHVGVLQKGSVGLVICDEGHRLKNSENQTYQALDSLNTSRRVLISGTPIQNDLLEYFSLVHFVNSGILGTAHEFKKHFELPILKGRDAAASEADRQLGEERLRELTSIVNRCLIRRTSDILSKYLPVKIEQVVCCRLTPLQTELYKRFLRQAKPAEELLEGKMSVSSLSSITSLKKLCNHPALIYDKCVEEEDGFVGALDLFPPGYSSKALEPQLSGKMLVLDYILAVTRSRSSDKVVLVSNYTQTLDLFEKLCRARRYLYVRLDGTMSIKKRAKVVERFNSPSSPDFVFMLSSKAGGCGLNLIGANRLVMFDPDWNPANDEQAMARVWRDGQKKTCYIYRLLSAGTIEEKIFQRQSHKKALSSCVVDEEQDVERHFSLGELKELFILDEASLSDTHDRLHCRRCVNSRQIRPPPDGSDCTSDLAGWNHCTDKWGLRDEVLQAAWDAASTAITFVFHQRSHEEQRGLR
DNA binder FP = DNA-binding compounds via dye displacement, dose response, artefact control for RAD52 inhibitor project, biochemical, fluorescence polarization, cherry-pick; shares compounds with RAD52 anneal inh; Salmon sperm DNA/acridine orange FP displacement; AC50, µM; hit rate 8% among 1,000; AID 652128, 2013;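 active = fitted half-maximal concentration for signal loss at or below twice the highest dose tested, in every separate run, actives reach about 64 µM in these data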
Starred values were filed as active, the others as inactive; i = inactive; . = no result shown.

SMILES | RAD52 anneal inh | INS-1E GSIS act | F508del corr | LGR2 antag | EWS-Fli block | RAD54 inh | DNA binder FP
CC/C(=N\O)c1c(O)c2c(n(-c3ccccc3)c1=O)CCCC2 | 54* | . | . | . | 2 | . | i
CCN(CC)CC(O)Cn1c(C)c(-c2ccccc2)c2cc([N+](=O)[O-])ccc21 (stereo not drawn) | 64* | -26 | 4 | 1 | 24 | 24 | i
O=C(NCC1CCCO1)c1ccc(NC(=O)c2ccc(Br)cc2)cc1 (stereo not drawn) | -6 | -8 | 1 | -16 | 3 | -8 | .
COc1ccc(OCc2nnc(SCC(N)=O)n2-c2ccccc2OC)cc1 | . | . | . | . | . | -13 | .
Cc1ccc(C2/C(=C(/O)c3ccc(OC(C)C)cc3)C(=O)C(=O)N2CCN2CCOCC2)cc1 (stereo not drawn) | . | 7 | . | -20 | . | 1 | .
C/C(=N\NC(=O)Nc1ccccc1)c1ccccc1 | 100* | 4 | 2 | -24 | -29 | -6 | i
C[C@@H]1CCCCO[C@@H](CN(C)S(=O)(=O)c2cn(C)cn2)[C@@H](C)CN([C@H](C)CO)C(=O)c2cc(NS(=O)(=O)c3ccc(F)cc3)ccc2O1 | -14 | 17 | 2 | 20 | -6 | 0 | .
Cc1ccc(S(=O)(=O)n2cc(C=O)c3ccccc32)cc1 | -2 | 2 | 0 | 13 | 6 | . | .
